Screening data deposited in PubChem by National Center for Advancing Translational Sciences (NCATS).
AID inh: Primary qHTS assay for inhibitors of Activation Induced Cytidine Deaminase (AID): AID signal; Single-stranded DNA cytosine deaminase (Homo sapiens), Q9GZX7; AID deamination FRET fluorescence, UDG-coupled, 4 h; Potency, µM (top dose mostly 115 µM), usual class: inhibitors; 91,000 compounds, 0.32% hits; note: nearly all actives have a fitted effect of over 25% in size
Target sequence (Q9GZX7 whole entry, looked up): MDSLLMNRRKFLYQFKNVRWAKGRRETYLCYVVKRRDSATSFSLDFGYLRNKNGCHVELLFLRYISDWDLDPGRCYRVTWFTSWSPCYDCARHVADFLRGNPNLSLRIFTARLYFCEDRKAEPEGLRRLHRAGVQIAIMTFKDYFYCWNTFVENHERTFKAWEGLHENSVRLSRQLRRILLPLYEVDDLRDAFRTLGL
UDG counterscr: Primary qHTS assay for inhibitors of Activation Induced Cytidine Deaminase (AID): UDG Counterscreen signal | Uracil-DNA glycosylase | FRET deamination/UDG coupled assay, UDG read, 4 h | Potency, µM (titrated, usually from 115 µM), for the others: top-dose activity change, negative = inhibition, most hits filed as inhibitors | 91,000 compounds, 0.14% hits; note: nearly all actives have a fitted effect of over 65% in size
* hit, by the source's call; i = inactive; ? = inconclusive. A selection: hits, their analogues and other compounds. The true share with any hit is near 0.47%. Calls come from the whole dose curve; as a rule, active = well fitted curve in the direction sought with a large enough effect; inconclusive = small, poorly fitted or top-dose-only effect, or another doubt; inactive = no such curve, though single readings can be large; an effect the other way counts as inactive or inconclusive. % is set by controls: 0 for no effect and ±100 for the full control effect; potency is the fitted concentration of half-maximal effect.

SMILES	AID inh	UDG counterscr
CN(C)C(CSS(=O)(=O)c1ccccc1)CSS(=O)(=O)c1ccccc1	?	-18%
O=[N+]([O-])/C=C/c1c[nH]c2ccccc12	i	5%
O=c1oc2ccccc2c(O)c1C(c1ccccc1)c1c(O)c2ccccc2oc1=O	45µM*	13%
Cc1ccccc1-n1c(/C=C/c2ccccc2F)nc2ccccc2c1=O	i	-11%
Cc1c(C(c2ccc(O)cc2)c2c(O)c3ccccc3oc2=O)c(=O)n(-c2ccccc2)n1C (stereo not drawn)	i	4%
CCCCC/C=C\C/C=C\C/C=C\C/C=C\CCCC(=O)NCC(=O)O	79µM*	7%
Cc1cc2c(c(=O)o1)C1(C(=O)Nc3ccccc31)C(C(=O)OCc1ccccc1)=C(N)O2 (stereo not drawn)	i	11%
O=c1c2ccccc2nc(/C=C/c2cccc3ccccc23)n1-c1ccccc1Cl	?	89µM*
CC12CN3CC(C)(CN(C1)C3c1ccccn1)C2=O (stereo not drawn)	i	7%
